A number with no mark means an inactive call. Activity calls are given as the source filed them.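 Rule for the calls: active = inhibition of at least 75% in the gel-based probe competition assay; inactive = inhibition below 75%.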

Broadly, the inhibition is the change of the read-out against control, counted positive when it falls.

Platelet-activating factor acetylhydrolase (Mus musculus), sequence (Q60963 whole entry, looked up): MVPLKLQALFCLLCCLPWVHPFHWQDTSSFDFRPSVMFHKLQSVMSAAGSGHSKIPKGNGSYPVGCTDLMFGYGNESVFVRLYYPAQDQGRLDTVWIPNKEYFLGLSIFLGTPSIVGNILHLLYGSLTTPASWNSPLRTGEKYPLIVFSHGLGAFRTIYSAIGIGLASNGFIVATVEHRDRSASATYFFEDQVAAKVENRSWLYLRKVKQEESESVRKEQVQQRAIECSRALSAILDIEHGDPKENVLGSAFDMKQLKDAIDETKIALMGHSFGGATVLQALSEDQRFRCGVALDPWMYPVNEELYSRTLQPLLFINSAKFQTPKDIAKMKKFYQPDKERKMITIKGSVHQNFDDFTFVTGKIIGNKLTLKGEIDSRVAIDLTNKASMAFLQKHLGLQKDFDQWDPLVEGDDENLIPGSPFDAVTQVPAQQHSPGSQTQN

The assay addresses Platelet-activating factor acetylhydrolase (Mus musculus) (UniProt Q60963). Briefly: recombinant plasma PAF acetylhydrolase inhibition – biochemical, gel-based competitive ABPP, fluorescence, orthogonal assay, late-stage follow-up (AID 588474). The conditions noted are these: recombinant mouse pPAFAH, FP-Rh fluorescence, at 5 µM, active compounds read high.
Take `O=C(Oc1nsnc1N1CCOCC1)N1CCOCC1`: the inhibition is 84% (active).

As for `CC(=O)Nc1ccc(NC(=O)CCn2c(=O)oc3ccccc32)cc1`, the inhibition is 30%.

On to `Cn1c(=O)oc2cc(S(=O)(=O)Nc3ccc(F)cc3)ccc21`, for which the inhibition is 24%.

`Cc1cc(C(=O)CSc2nc(N)cc(=O)[nH]2)c(C)n1CCc1ccc(Cl)cc1`: the inhibition was 6%.

Consider `O=C(CCCSc1ccc(Cl)cc1)Nc1cc(S(=O)(=O)N2CCOCC2)ccc1O`, for which the inhibition is 75% (active).

`CCOCCCNC(=O)c1ccc(N2CC3CC(C2)c2cccc(=O)n2C3)c(NC(=O)Nc2cccc(OC)c2)c1` (stereo unspecified): the inhibition was 21%.

In the case of `O=C(Oc1ccc(-c2ccccc2)cc1)N1CCOCC1`, the inhibition was 98% (active).

For `O=C(Oc1nsnc1N1CCCCC1)N1CCOCC1`, the inhibition is 55%.

For the compound `O=C(Oc1ccnc2cc(Cl)ccc12)N1CCOCC1`, the inhibition is 22%.

`CCc1ccc(NC(=O)Nc2cc(C(=O)NCC3CCCO3)ccc2N2CC3CC(C2)c2cccc(=O)n2C3)cc1` (stereo unspecified): the inhibition is 8%.

With `CCCCOC(=O)Nc1nnc(CCc2ccccc2)s1`, the inhibition was 22%.

For the compound `CCOC(=O)N1CCN(C(=O)c2cccc(S(=O)(=O)Nc3ccc(Br)cc3)c2)CC1`, the inhibition was 7%.

In the case of `O=C(/C=C/c1cccs1)c1cc(Br)ccc1OC(=O)N1CCOCC1`, the inhibition is 91% (active).

For `O=C(c1ccccc1)c1ccc(OC(=O)N2CCOCC2)cc1`, the inhibition is 55%.

Take `Cc1cccc(C2=NN(c3ccc(Br)cc3)[C@@H](C(=O)N3CCOC3=O)[C@@H]2c2ccccc2)c1`: the inhibition was 18%.

For the compound `O=C(Oc1cccc(Oc2ccccc2)c1)N1CCOCC1`, the inhibition is 18%.

With `Cc1ccc(NS(=O)(=O)c2ccc3[nH]c(=O)oc3c2)c(C)c1`, the inhibition is 18%.

For the compound `O=C(Oc1ccc(-c2ccccc2)cc1)N1CCCCC1`, the inhibition is 79% (active).

Regarding `CCOC(=O)N1CCC(NC(=O)CC2C(=O)NCCN2Cc2ccccc2F)CC1` (stereo unspecified), the inhibition is 10%.

On to `Cc1ccc(NS(=O)(=O)c2ccc3c(c2)oc(=O)n3C)cc1F`, for which the inhibition is 53%.

On to `O=C(N/C=C/c1ccco1)OCc1ccccc1`, for which the inhibition was -3%.

Regarding `Cc1ccc(-n2c(C)cc(/C=C(\C#N)C(=O)NCC3CCCO3)c2C)cc1` (stereo unspecified), the inhibition is 23%.

Take `Cc1cccc(NS(=O)(=O)c2ccc3[nH]c(=O)oc3c2)c1C`: the inhibition was 17%.

For the compound `CCn1c(NC(=O)c2cccc(Cn3cc(Cl)cn3)c2)nc2ccccc21`, the inhibition is 0%.

`Cc1cc(/C=C(\C#N)C(=O)NCC2CCCO2)c(C)n1-c1ccc(Cl)cc1` (stereo unspecified): the inhibition was 9%.

Take `COc1cccc(NC(=O)Nc2cc(C(=O)NCC3CCCO3)ccc2N2CC3CC(C2)c2cccc(=O)n2C3)c1` (stereo unspecified): the inhibition was 18%.

Take `O=C(Oc1nsnc1N1CCOCC1)N1CCCCC1`: the inhibition is 65%.

Regarding `CCOC(=O)NC(=O)CSc1nc(-c2ccc(C)c(C)c2)cn1-c1ccccc1`, the inhibition was 56%.

Regarding `CCCCOC(=O)c1ccc(OC(=O)N2CCOCC2)cc1`, the inhibition was 93% (active).

As to `CCOC(=O)N1CCN(C(=O)c2ccc3c(=O)n4c(nc3c2)CCCCC4)CC1`, the inhibition was 8%.

In the case of `CCOC(=O)N1CCN(C(=O)CCN2C(=O)COc3ccc(C)cc32)CC1`, the inhibition was 22%.

As for `COc1cc(OC)c(NC(=O)CCNS(=O)(=O)c2ccc3c(c2)oc(=O)n3C)cc1Cl`, the inhibition is 6%.

Regarding `CCCNC(=O)c1ccc(N2CC3CC(C2)c2cccc(=O)n2C3)c(NC(=O)Nc2ccc(CC)cc2)c1` (stereo unspecified), the inhibition is 18%.

Regarding `O=C(Oc1ccc(Oc2ccccc2)cc1)N1CCC(O)CC1`, the inhibition is 82% (active).

On to `COc1cccc(CNC(=O)CCC2CCCN(Cc3cc(Cl)ccc3O)C2)c1` (stereo unspecified), for which the inhibition was 24%.

Turning to `COc1cccc(NC(=O)Nc2cc(C(=O)NC(C)C)ccc2N2CC3CC(C2)c2cccc(=O)n2C3)c1` (stereo unspecified), the inhibition is 41%.
